Screening data deposited in PubChem BioAssay by NMMLSC.
Shown are actives, neighbours in structure and some others; about 0.93% of the full set was active somewhere.
AGP1 TOR yeast: yeast TOR pathway AGP1-GFP modulation; S. cerevisiae AGP1-GFP multiplex flow cytometry, 3 h; GFP as percent of DMSO wells; GFP response vs DMSO, % at 10 µM; 320,000 tested, 0.02% active; AID 2066;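 active = GFP response relative to DMSO above a set limit, near screen average plus 3 SD, cut at about 150% in these data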;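 note: median GFP channel fluorescence of the gated AGP1 strain per well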
RPL19A-GFP yeast: modulators of TOR pathway RPL19A-GFP in S. cerevisiae; S. cerevisiae RPL19A-GFP strain, flow cytometry, 3 h; active compounds read low; percent response vs DMSO, % at 10 µM; 330,000 tested, 0.3% active; AID 2025;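 active = percent response vs DMSO below 50%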;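 note: median channel GFP fluorescence of the barcoded RPL19A-GFP strain; lower means less RPL19A-GFP as with rapamycin TOR inhibition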
LAP4 TOR yeast: yeast TOR pathway LAP4-GFP modulation; S. cerevisiae LAP4-GFP multiplex, flow cytometry GFP, 3 h; median GFP as percent of DMSO wells; GFP response vs DMSO, % at 10 µM; AID 2023; 320,000 tested, 0.34% active;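 active = GFP response vs DMSO above a set limit, about the screen mean plus 3 SD, cut at about 150% in these data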
MEP2 TOR yeast: yeast TOR pathway MEP2-GFP modulation | S. cerevisiae MEP2-GFP strain, flow cytometry GFP, 3 h; 100% = DMSO control level | GFP response vs DMSO, % at 10 µM | 330,000 tested, 0.51% active | AID 2016;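 active = GFP response versus DMSO above a set limit, roughly screen mean plus 3 SD, cut at about 180% in these data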;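 note: median GFP fluorescence of the barcode-gated MEP2-GFP cells per well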
CIT2-GFP yeast: alters CIT2-GFP fluorescence in TOR pathway yeast screen; S. cerevisiae CIT2-GFP strain, flow cytometry, 3 h; 100 means same as DMSO wells; GFP response vs DMSO, % at 10 µM; 320,000 tested, 0.065% active; AID 2029;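 active = GFP response relative to DMSO above a set limit, near the screen mean plus 3 SD, cut at about 150% in these data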;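 note: ratio of well median GFP fluorescence to mean of DMSO wells on the plate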
LAP4-GFP pick2: second confirmation of modulators of TOR reporter LAP4-GFP in yeast. shares compounds with LAP4 TOR yeast. S. cerevisiae LAP4-GFP strain, flow cytometry GFP, 3 h. GFP response vs DMSO, % at 10 µM. 590 tested, 20% active;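 active = GFP signal as percent of the solvent control above about 150%, meaning raised reporter expression, limit read from the data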
MEP2 cherry2: yeast MEP2-GFP modulation, second cherry pick; shares compounds with LAP4 TOR yeast; S. cerevisiae MEP2-GFP strain, flow cytometry GFP, 3 h; GFP response vs DMSO, % at 10 µM; 590 tested, 10% active; AID 2622;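 active = GFP signal above 150% of the solvent control wells, that is a rise of more than half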;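 note: median channel GFP fluorescence of all gated yeast cells per well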
RPL19A GFP CP2: yeast RPL19A-GFP TOR reporter modulation, second cherry pick; shares compounds with LAP4 TOR yeast; S. cerevisiae RPL19A-GFP strain, flow cytometry GFP, 3 h; active compounds read low; 100% means same as DMSO wells; GFP response vs DMSO, % at 10 µM; 590 tested, 3% active;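 active = under 65% GFP response relative to DMSO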;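 note: median GFP channel fluorescence per well over the all cells gate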
CIT2-GFP pick2: reconfirmed modulator of CIT2-GFP TOR reporter in yeast. shares compounds with LAP4 TOR yeast. S. cerevisiae CIT2-GFP strain, flow cytometry GFP, 3 h; DMSO control wells read 100%. GFP response vs DMSO, % at 10 µM. 590 tested, 8% active. AID 2624;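 active = GFP response vs DMSO above about 150%, limit read from the data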;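 note: median green fluorescence per well over all gated yeast cells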
AGP1-GFP pick2: yeast AGP1-GFP TOR reporter modulation, second cherry pick | 590 tested, under 10 active | shares compounds with LAP4 TOR yeast | percent response vs DMSO, % at 10 µM | S. cerevisiae AGP1-GFP strain, flow cytometry GFP, 3 h;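 active = over 150 percent of DMSO response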;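 note: median GFP channel fluorescence over all cells without mother daughter split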
Yeast autofluor: compound is autofluorescent in yeast s288c cells. shares compounds with LAP4 TOR yeast. S. cerevisiae s288c, 520 nm autofluorescence, flow cytometry, 3 h; active compounds read high; zero means same as solvent-only cells. fluorescence change (kMESF span) at 33 µM. 610 tested, under 10 active;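 active = fluorescence span over the dose series, or activity score, above about 33, limit read from the data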
s288c autofl DR: TOR screen hit shows autofluorescence in yeast s288c; S. cerevisiae s288c parental, compound autofluorescence, flow cytometry, 3 h; shares compounds with LAP4 TOR yeast; 110 tested, under 10 active; fluorescence change (span) at 33 µM; AID 488829;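 active = fluorescence change span, or the activity score built from it, above 25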
TORC1 bypass: compounds blocking wildtype yeast growth but not TORC1 bypass cells; S. cerevisiae BY4741 spot growth rating, 48-72 h; active compounds read low; 120 tested, under 10 active; shares compounds with LAP4 TOR yeast; growth rating (0-3) at 30 µM;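 active = growth rating at most 1 for wild type yeast while the TORC1 bypass strain still grows fully, rated 3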
Large screens that a line does not name were inactive (follow-up assays come after a bar, where shown).

COc1ccc(-c2cc(C(=O)Nc3ccccc3)on2)cc1	none
COc1ccc(N=Cc2nc(-c3ccccc3)oc2OC(C)=O)cc1	none | Yeast autofluor inactive
CN(Cc1ccccc1)C(=O)CCC1CCN(C(=O)c2ccccc2C(F)(F)F)CC1	CIT2-GFP yeast 157 | LAP4-GFP pick2 inactive | MEP2 cherry2 inactive | RPL19A GFP CP2 inactive | CIT2-GFP pick2 inactive | AGP1-GFP pick2 inactive
COc1ccc(/C=C/C(=O)NC(=S)NNC(=O)c2cccnc2)cc1	none
COc1ccc2c(c1)C(=O)N(c1ccccc1OC)C(=O)C2(C)C	none
O=C(Nc1cccc(-c2csc(Nc3cccc(C(F)(F)F)c3)n2)c1)c1ccccc1	none
CCCC(C)NC(=O)c1cc(S(=O)(=O)N2CCCCCC2)ccc1OC (stereo unspecified)	none
O=C(NC(=S)Nc1ccc2oc(=O)ccc2c1)c1cccc(Cl)c1	none | LAP4-GFP pick2 inactive | MEP2 cherry2 inactive | RPL19A GFP CP2 inactive | CIT2-GFP pick2 inactive | AGP1-GFP pick2 inactive | Yeast autofluor inactive
Cc1cc(-c2cc(C(=O)NC3CCCC3)on2)nc(NC2CCCC2)n1	none
Cc1c(C(=O)Nc2nc(-c3ccccn3)cs2)oc2ccccc12	LAP4 TOR yeast 220 | LAP4-GFP pick2 187 | MEP2 cherry2 inactive | RPL19A GFP CP2 inactive | CIT2-GFP pick2 inactive | AGP1-GFP pick2 inactive | Yeast autofluor inactive | s288c autofl DR inactive | TORC1 bypass inactive
O=C(Nc1nc(-c2ccccn2)cs1)c1cc2ccccc2o1	LAP4 TOR yeast 155 | Yeast autofluor inactive | s288c autofl DR inactive | TORC1 bypass inactive
CC(Oc1cccc(Cl)c1)C(=O)Nc1nc(-c2ccccn2)cs1 (stereo unspecified)	LAP4 TOR yeast 171 | Yeast autofluor inactive
CCCc1ccc(S(=O)(=O)N2CCN(C(C)C(=O)NCc3ccc(OC)cc3)CC2)cc1 (stereo unspecified)	none
O=C(/C=C/c1ccc(F)cc1)NC(=S)NNC(=O)c1cnccn1	LAP4 TOR yeast 261 | Yeast autofluor inactive
CCOC(=O)C1=C(COC(=O)CNC(=O)c2ccc(C)cc2)NC(=O)NC1C (stereo unspecified)	none | LAP4-GFP pick2 inactive | MEP2 cherry2 inactive | RPL19A GFP CP2 inactive | CIT2-GFP pick2 inactive | AGP1-GFP pick2 inactive
CC1(NC(=O)Cc2c(F)cccc2Cl)CCS(=O)(=O)C1 (stereo unspecified)	none
Cc1cc(=O)oc2cc(OCC(=O)NCCc3ccccc3)ccc12	none
Cc1ccc2[nH]cc(C(=O)CN3CCN(c4ccccn4)CC3)c2c1	none | LAP4-GFP pick2 inactive | MEP2 cherry2 inactive | RPL19A GFP CP2 inactive | CIT2-GFP pick2 inactive | AGP1-GFP pick2 inactive
